The sequences below were run against SPI1 (Homo sapiens, UniProt P17947 1-270) (assay: DAPPL (digital affinity profiling via proximity ligation, sequencing); 10 mM Tris-HCl pH 7.5, 50 mM NaCl, 1 mM DTT, 4% glycerol, room temperature, 30 min; GST-TFs on glutathione beads, 16-mer random dsDNA library, 0.1% formaldehyde crosslink after washing; high values mean tight binding). Details: protein: recombinant; tags: N-terminal GST; dsDNA, one strand shown.
Outline: (§1)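 GST fusions of human transcription factors were expressed in yeast and captured with glutathione beads. Once given DNA barcodes and pooled alongside a tag-only sample, they were incubated for 30 min at room temperature with 200 nmole of a random double-stranded 16-mer DNA library in Tris/NaCl/DTT/glycerol buffer, then washed, crosslinked (0.1% formaldehyde), proximity-ligated, PCR-amplified and sequenced on an Illumina NextSeq500. The binding signal of each hexamer is its read frequency for a factor divided by its frequency for the tag-only sample.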
In the case of AACGAC, the binding signal was 1.12 fold enrichment (6-mer frequency, TF over GST control). For CGCCGA, the binding signal was 1.16 fold enrichment (6-mer frequency, TF over GST control). With CGCCGC the binding signal was 1.11 fold enrichment (6-mer frequency, TF over GST control). With TAATGA the binding signal was 1.22 fold enrichment (6-mer frequency, TF over GST control). For CCGTAA, the binding signal was 1.13 fold enrichment (6-mer frequency, TF over GST control). ATTACT was tested, and the binding signal was 1.28 fold enrichment (6-mer frequency, TF over GST control). CTGGCC was tested, and the binding signal was 1.28 fold enrichment (6-mer frequency, TF over GST control). With ATAGCA the binding signal was 1.11 fold enrichment (6-mer frequency, TF over GST control). With CCATTG the binding signal was 1.25 fold enrichment (6-mer frequency, TF over GST control). TCTATA was tested, and the binding signal was 1.07 fold enrichment (6-mer frequency, TF over GST control). In the case of CTTACA, the binding signal was 1.22 fold enrichment (6-mer frequency, TF over GST control). For AACGAA, the binding signal was 1.14 fold enrichment (6-mer frequency, TF over GST control). In the case of CCTCTG, the binding signal was 1.63 fold enrichment (6-mer frequency, TF over GST control). For GAAAAA, the binding signal was 1.21 fold enrichment (6-mer frequency, TF over GST control). With AGATGC the binding signal was 1.08 fold enrichment (6-mer frequency, TF over GST control). For TACTAA, the binding signal was 1.25 fold enrichment (6-mer frequency, TF over GST control). CTCCGT was tested, and the binding signal was 1.19 fold enrichment (6-mer frequency, TF over GST control). With TGCGAC the binding signal was 1.24 fold enrichment (6-mer frequency, TF over GST control). For GAACTT, the binding signal was 1.74 fold enrichment (6-mer frequency, TF over GST control). For ATCGCT, the binding signal was 1.02 fold enrichment (6-mer frequency, TF over GST control). In the case of AAGTAG, the binding signal was 1.35 fold enrichment (6-mer frequency, TF over GST control). With AACAGC the binding signal was 1.11 fold enrichment (6-mer frequency, TF over GST control). For TACTGC, the binding signal was 1.24 fold enrichment (6-mer frequency, TF over GST control). GCCGAT was tested, and the binding signal was 1.12 fold enrichment (6-mer frequency, TF over GST control). In the case of CCTCAA, the binding signal was 1.55 fold enrichment (6-mer frequency, TF over GST control). GCACTG was tested, and the binding signal was 1.14 fold enrichment (6-mer frequency, TF over GST control). In the case of TTTCGC, the binding signal was 1.13 fold enrichment (6-mer frequency, TF over GST control). In the case of ATCTAC, the binding signal was 1.34 fold enrichment (6-mer frequency, TF over GST control). In the case of CACTCT, the binding signal was 1.34 fold enrichment (6-mer frequency, TF over GST control). For ATTATC, the binding signal was 1.35 fold enrichment (6-mer frequency, TF over GST control). In the case of GGCACT, the binding signal was 1.35 fold enrichment (6-mer frequency, TF over GST control). For TCAACG, the binding signal was 1 fold enrichment (6-mer frequency, TF over GST control). TCCACT was tested, and the binding signal was 1.5 fold enrichment (6-mer frequency, TF over GST control). ACAATG was tested, and the binding signal was 1.06 fold enrichment (6-mer frequency, TF over GST control). In the case of AGTTTC, the binding signal was 1.22 fold enrichment (6-mer frequency, TF over GST control). For AACAAG, the binding signal was 1.04 fold enrichment (6-mer frequency, TF over GST control). In the case of ACCTCC, the binding signal was 1.31 fold enrichment (6-mer frequency, TF over GST control). With CGATAG the binding signal was 1.1 fold enrichment (6-mer frequency, TF over GST control). For AGTACT, the binding signal was 1.25 fold enrichment (6-mer frequency, TF over GST control).

Each sequence was assayed against SPIB (Homo sapiens, UniProt Q01892 1-262) in the same assay as above. Details: protein: recombinant; tags: N-terminal GST; dsDNA, one strand shown.
Chain of SPIB (Q01892 whole entry): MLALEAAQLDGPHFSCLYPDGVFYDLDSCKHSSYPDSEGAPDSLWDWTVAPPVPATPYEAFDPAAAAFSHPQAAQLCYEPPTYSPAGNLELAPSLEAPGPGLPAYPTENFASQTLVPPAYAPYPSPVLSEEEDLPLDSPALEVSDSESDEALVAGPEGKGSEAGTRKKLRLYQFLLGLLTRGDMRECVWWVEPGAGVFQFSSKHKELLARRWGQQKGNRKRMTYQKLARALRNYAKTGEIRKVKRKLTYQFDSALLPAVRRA
Outline: as §1
With AACGAC the binding signal was 1.04 fold enrichment (6-mer frequency, TF over GST control). For CGCCGA, the binding signal was 1.18 fold enrichment (6-mer frequency, TF over GST control). In the case of CGCCGC, the binding signal was 1.11 fold enrichment (6-mer frequency, TF over GST control). With TAATGA the binding signal was 1.16 fold enrichment (6-mer frequency, TF over GST control). With CCGTAA the binding signal was 1.06 fold enrichment (6-mer frequency, TF over GST control). With ATTACT the binding signal was 1.33 fold enrichment (6-mer frequency, TF over GST control). For CTGGCC, the binding signal was 1.18 fold enrichment (6-mer frequency, TF over GST control). ATAGCA was tested, and the binding signal was 1.18 fold enrichment (6-mer frequency, TF over GST control). In the case of CCATTG, the binding signal was 1.05 fold enrichment (6-mer frequency, TF over GST control). With TCTATA the binding signal was 1.15 fold enrichment (6-mer frequency, TF over GST control). For CTTACA, the binding signal was 1.21 fold enrichment (6-mer frequency, TF over GST control). AACGAA was tested, and the binding signal was 1.19 fold enrichment (6-mer frequency, TF over GST control). CCTCTG was tested, and the binding signal was 1.6 fold enrichment (6-mer frequency, TF over GST control). For GAAAAA, the binding signal was 1.18 fold enrichment (6-mer frequency, TF over GST control). In the case of AGATGC, the binding signal was 1.09 fold enrichment (6-mer frequency, TF over GST control). TACTAA was tested, and the binding signal was 1.23 fold enrichment (6-mer frequency, TF over GST control). With CTCCGT the binding signal was 1.13 fold enrichment (6-mer frequency, TF over GST control). In the case of TGCGAC, the binding signal was 1.27 fold enrichment (6-mer frequency, TF over GST control). For GAACTT, the binding signal was 1.69 fold enrichment (6-mer frequency, TF over GST control). With ATCGCT the binding signal was 1.14 fold enrichment (6-mer frequency, TF over GST control). For AAGTAG, the binding signal was 1.13 fold enrichment (6-mer frequency, TF over GST control). AACAGC was tested, and the binding signal was 1.13 fold enrichment (6-mer frequency, TF over GST control). With TACTGC the binding signal was 1.13 fold enrichment (6-mer frequency, TF over GST control). With GCCGAT the binding signal was 1.07 fold enrichment (6-mer frequency, TF over GST control). For CCTCAA, the binding signal was 1.42 fold enrichment (6-mer frequency, TF over GST control). For GCACTG, the binding signal was 1.05 fold enrichment (6-mer frequency, TF over GST control). For TTTCGC, the binding signal was 1.2 fold enrichment (6-mer frequency, TF over GST control). In the case of ATCTAC, the binding signal was 1.35 fold enrichment (6-mer frequency, TF over GST control). With CACTCT the binding signal was 1.23 fold enrichment (6-mer frequency, TF over GST control). For ATTATC, the binding signal was 1.27 fold enrichment (6-mer frequency, TF over GST control). With GGCACT the binding signal was 1.35 fold enrichment (6-mer frequency, TF over GST control). For TCAACG, the binding signal was 1.12 fold enrichment (6-mer frequency, TF over GST control). In the case of TCCACT, the binding signal was 1.39 fold enrichment (6-mer frequency, TF over GST control). ACAATG was tested, and the binding signal was 1.16 fold enrichment (6-mer frequency, TF over GST control). For AGTTTC, the binding signal was 1.24 fold enrichment (6-mer frequency, TF over GST control). AACAAG was tested, and the binding signal was 1.06 fold enrichment (6-mer frequency, TF over GST control). With ACCTCC the binding signal was 1.4 fold enrichment (6-mer frequency, TF over GST control). In the case of CGATAG, the binding signal was 1.07 fold enrichment (6-mer frequency, TF over GST control). AGTACT was tested, and the binding signal was 1.13 fold enrichment (6-mer frequency, TF over GST control).

These sequences were tested against T1, ELK3 (Homo sapiens, UniProt P41970 1-407) in the same assay as above. Details: protein: recombinant; tags: N-terminal GST; dsDNA, one strand shown.
T1 sequence: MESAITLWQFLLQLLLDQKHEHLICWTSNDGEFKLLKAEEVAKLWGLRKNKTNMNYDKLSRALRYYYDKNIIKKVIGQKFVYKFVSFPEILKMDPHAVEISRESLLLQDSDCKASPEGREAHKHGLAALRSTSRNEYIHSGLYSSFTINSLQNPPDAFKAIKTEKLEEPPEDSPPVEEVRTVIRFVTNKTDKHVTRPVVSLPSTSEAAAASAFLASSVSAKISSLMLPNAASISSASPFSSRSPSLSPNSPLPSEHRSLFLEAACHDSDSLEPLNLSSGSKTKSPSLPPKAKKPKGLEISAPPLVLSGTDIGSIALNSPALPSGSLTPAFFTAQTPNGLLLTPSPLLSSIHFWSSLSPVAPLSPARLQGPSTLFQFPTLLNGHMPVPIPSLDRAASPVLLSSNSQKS
Outline: as §1
AACGAC was tested, and the binding signal was 1.06 fold enrichment (6-mer frequency, TF over GST control). For CGCCGA, the binding signal was 1.22 fold enrichment (6-mer frequency, TF over GST control). With CGCCGC the binding signal was 1.32 fold enrichment (6-mer frequency, TF over GST control). In the case of TAATGA, the binding signal was 1.21 fold enrichment (6-mer frequency, TF over GST control). For CCGTAA, the binding signal was 1.14 fold enrichment (6-mer frequency, TF over GST control). For ATTACT, the binding signal was 1.24 fold enrichment (6-mer frequency, TF over GST control). In the case of CTGGCC, the binding signal was 1.06 fold enrichment (6-mer frequency, TF over GST control). With ATAGCA the binding signal was 1.15 fold enrichment (6-mer frequency, TF over GST control). For CCATTG, the binding signal was 1.16 fold enrichment (6-mer frequency, TF over GST control). In the case of TCTATA, the binding signal was 1.17 fold enrichment (6-mer frequency, TF over GST control). CTTACA was tested, and the binding signal was 1.24 fold enrichment (6-mer frequency, TF over GST control). In the case of AACGAA, the binding signal was 1.13 fold enrichment (6-mer frequency, TF over GST control). CCTCTG was tested, and the binding signal was 1.58 fold enrichment (6-mer frequency, TF over GST control). In the case of GAAAAA, the binding signal was 1.21 fold enrichment (6-mer frequency, TF over GST control). In the case of AGATGC, the binding signal was 1.01 fold enrichment (6-mer frequency, TF over GST control). TACTAA was tested, and the binding signal was 1.24 fold enrichment (6-mer frequency, TF over GST control). CTCCGT was tested, and the binding signal was 1.38 fold enrichment (6-mer frequency, TF over GST control). In the case of TGCGAC, the binding signal was 1.16 fold enrichment (6-mer frequency, TF over GST control). In the case of GAACTT, the binding signal was 1.7 fold enrichment (6-mer frequency, TF over GST control). In the case of ATCGCT, the binding signal was 1.1 fold enrichment (6-mer frequency, TF over GST control). With AAGTAG the binding signal was 1.26 fold enrichment (6-mer frequency, TF over GST control). With AACAGC the binding signal was 1.17 fold enrichment (6-mer frequency, TF over GST control). TACTGC was tested, and the binding signal was 1.1 fold enrichment (6-mer frequency, TF over GST control). For GCCGAT, the binding signal was 1.08 fold enrichment (6-mer frequency, TF over GST control). In the case of CCTCAA, the binding signal was 1.44 fold enrichment (6-mer frequency, TF over GST control). With GCACTG the binding signal was 1.06 fold enrichment (6-mer frequency, TF over GST control). With TTTCGC the binding signal was 1.14 fold enrichment (6-mer frequency, TF over GST control). For ATCTAC, the binding signal was 1.27 fold enrichment (6-mer frequency, TF over GST control). In the case of CACTCT, the binding signal was 1.34 fold enrichment (6-mer frequency, TF over GST control). With ATTATC the binding signal was 1.32 fold enrichment (6-mer frequency, TF over GST control). GGCACT was tested, and the binding signal was 1.27 fold enrichment (6-mer frequency, TF over GST control). With TCAACG the binding signal was 1.22 fold enrichment (6-mer frequency, TF over GST control). In the case of TCCACT, the binding signal was 1.49 fold enrichment (6-mer frequency, TF over GST control). In the case of ACAATG, the binding signal was 1.08 fold enrichment (6-mer frequency, TF over GST control). AGTTTC was tested, and the binding signal was 1.46 fold enrichment (6-mer frequency, TF over GST control). AACAAG was tested, and the binding signal was 1.22 fold enrichment (6-mer frequency, TF over GST control). With ACCTCC the binding signal was 1.46 fold enrichment (6-mer frequency, TF over GST control). For CGATAG, the binding signal was 1.11 fold enrichment (6-mer frequency, TF over GST control). AGTACT was tested, and the binding signal was 1.44 fold enrichment (6-mer frequency, TF over GST control).

From article PMC7862700, “An all-to-all approach to the identification of sequence-specific readers for epigenetic DNA modifications on cytosine”
